For 37 compounds, growth results are on record in PubChem BioAssay (NCI).

Molecules are shown by their SMILES. About 83,000 compounds went through this panel and 20% of them were active in at least one assay; those are over-represented in the sample as a whole.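 Note: values are percent growth. 100 is the growth of untreated cells, values between 100 and 0 indicate rising inhibition; between -100 and 0 indicates cell death.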 Calls of active or inactive are those of the source. How the source made its calls: active means growth percent below 10; inactive means the rest.

The first test concerns UACC-62 melanoma. Kind of test: NCI-60 one-dose screen, 48 h (100 = growth as untreated, 0 = no growth, -100 = all killed). The settings on record: 10 µM unless noted.
In the case of `Cc1ccc(NC(=O)N[C@@H](Cc2cc(F)cc(F)c2)C(=O)NC2C(=O)N3CCC[C@H]3C(=O)N3CCCC[C@H]3C(=O)N[C@@H](C)C(=O)N3C[C@H](C)C[C@H]3C(=O)O[C@H]2C)c(F)c1` (stereo not given in full), the growth is 30.3% (inactive).

Regarding `Oc1ccccc1-c1nnc(SCc2ccc(O)c3ncccc23)o1`, the growth is 30.2% (inactive).

Turning to `COc1cc(/C=C2\SC(=O)NC2=O)ccc1OCC(=O)Nc1ccc(C(=O)/C=C/c2cc3ccccc3nc2Cl)cc1`, the growth was 84.3% (inactive).

On to `Nc1nc(-c2cccc([N+](=O)[O-])c2)c(N=Nc2ccccc2Cl)s1`, for which the growth is 71.6% (inactive).

`Oc1ccc(-c2nnc(SCc3ccc(O)c4ncccc34)o2)cc1`: the growth is -12.7% (active).

As for `C[C@H]1[C@H](C)CC[C@]2(COC(=O)c3cccnc3)CC[C@]3(C)C(=CC[C@@H]4[C@@]5(C)CCCNC(C)(C)[C@@H]5CC[C@]43C)[C@H]12`, the growth is 53.4% (inactive).

Consider `COc1ccc(N2CCN(C(=O)CSc3ccc(-c4nc5cc(C)c(C)cc5[nH]4)cn3)CC2)cc1`, for which the growth was 45.3% (inactive).

Regarding `Cc1cc(F)cc(NS(=O)(=O)c2ccc(-c3cnc(C4CC4)o3)cc2)c1`, the growth is 25.6% (inactive).

For the compound `Oc1ccc(CSc2nnc(-c3ccncc3)o2)c2cccnc12`, the growth was 18.2% (inactive).

Turning to `O=C(COc1ccc(/C=C2\SC(=O)NC2=O)cc1)Nc1ccc(C(=O)/C=C/c2cc3ccccc3nc2Cl)cc1`, the growth is 70.6% (inactive).

With `O=C(Nc1cccc(Cl)c1)Nc1nc2ccc([N+](=O)[O-])cc2s1`, the growth is -40.2% (active).

Turning to `Cn1cc(-c2nn3cc(-c4cccnc4)nc3s2)c2cc(F)ccc21`, the growth was 62.2% (inactive).

Consider `COc1ccc(CCN2C(=O)/C(=C/c3nc(CO)cs3)SC2=S)cc1`, for which the growth is 79.7% (inactive).

On to `C/C(=N\NC(=S)Nc1ccc(Br)cc1)c1cc2ccccc2oc1=O`, for which the growth was -20.5% (active).

Turning to `O=C1[C@H]2Cc3c([nH]c4ccccc34)[C@@H](c3c(Cl)cccc3Cl)N2C(=O)CN1C1CCN(Cc2ccccc2)CC1`, the growth was 72.5% (inactive).

In the case of `Oc1ccccc1-c1nnc(SCc2ccc(O)c3ncccc23)n1-c1ccccc1`, the growth was -8.29% (active).

On to `CC1=C2C(=C[C@@](C)(COS(N)(=O)=O)[C@@H]2O)C(=O)[C@](C)(O)C12CC2`, for which the growth is 62.1% (inactive).

Turning to `CC1(COc2ccc3ncc(C#Cc4cncc(C(=O)Nc5cc(C(C)(C)C)on5)c4)n3n2)COC1`, the growth was 29.6% (inactive).

Consider `NC(=S)N/N=C(/C=C/c1cn(-c2ccccc2)nc1-c1ccc(Cl)cc1)c1cc2ccccc2oc1=O`, for which the growth is 49.6% (inactive).

In the case of `Cc1cc(NS(=O)(=O)c2ccc(-c3cnc(C4CC4)o3)cc2)ccc1I`, the growth was 30.3% (inactive).

Regarding `Oc1ccc(CSc2nnc(-c3ccccc3)o2)c2cccnc12`, the growth was 5.32% (active).

For `CS(=O)(=O)c1ccc2c(c1)c1c(n2S(=O)(=O)c2ccc(Cl)cc2)CCCC1`, the growth is 15.5% (inactive).

As to `C=C(C)C(=O)O[C@H]1C[C@@]2(C)OC(=CC2=O)[C@H](C)[C@H](O)[C@H]2OC(=O)C(=C)[C@@H]21`, the growth was 52.3% (inactive).

Take `O=C(Nc1cc(Cl)cc(Cl)c1)Nc1nc2ccc([N+](=O)[O-])cc2s1`: the growth is -34.1% (active).

On to `C#C[C@]1(O)CC[C@H]2[C@@H]3CC=C4c5sc(Nc6ccc(OC)nc6)nc5CC[C@]4(C)[C@H]3CC[C@@]21C`, for which the growth is 70.5% (inactive).

`CCOc1ccc2nc(NC(=O)Nc3ccccc3C)sc2c1`: the growth is 47.2% (inactive).

As for `CN(c1ccc(Br)cc1)S(=O)(=O)c1ccc(-c2cnc(C3CC3)o2)cc1`, the growth is 28.5% (inactive).

Consider `CCNC(=NCCCN(C)C)N/C(N)=N/c1nc2ccccc2s1`, for which the growth is 97.6% (inactive).

As to `Cc1cc(Cl)cc(NS(=O)(=O)c2ccc(-c3cnc(C4CC4)o3)cc2)c1`, the growth is 31.5% (inactive).

On to `CS(=O)c1nccc(-c2c(-c3ccc(F)c(OCCc4ccc(F)cc4)c3)nc3sccn23)n1` (stereo not given), for which the growth is 86% (inactive).

For `CN(c1ccc(F)cc1)S(=O)(=O)c1ccc(-c2cnc(C3CC3)o2)cc1`, the growth was 30.5% (inactive).

Regarding `Cc1cn(-c2cc(NC(=O)c3cncc(C#Cc4cnc5ccc(OCCCS(C)(=O)=O)nn45)c3)cc(C(F)(F)F)c2)cn1`, the growth is 21.4% (inactive).

Another test relates to LOX IMVI melanoma. The test is described as above. The settings on record: 10 µM unless noted.
In the case of `Cc1ccc(NC(=O)N[C@@H](Cc2cc(F)cc(F)c2)C(=O)NC2C(=O)N3CCC[C@H]3C(=O)N3CCCC[C@H]3C(=O)N[C@@H](C)C(=O)N3C[C@H](C)C[C@H]3C(=O)O[C@H]2C)c(F)c1` (stereo not given in full), the growth is 25.3% (inactive).

For `COc1ccc(/C=C/C(=O)c2nnn(-c3ccc(C(=O)O)cc3)c2C)cc1OC`, the growth was 76.2% (inactive).

`O=C(Nc1cc(F)cc2cccnc12)c1cnc(N2CCOCC2)cn1`: the growth was 19.4% (inactive).

In the case of `Oc1ccccc1-c1nnc(SCc2ccc(O)c3ncccc23)o1`, the growth is 39.1% (inactive).

With `Nc1nc(-c2cccc([N+](=O)[O-])c2)c(N=Nc2ccccc2Cl)s1`, the growth was 25.3% (inactive).

On to `COc1ccc(N2CCN(C(=O)CSc3ccc(-c4nc5cc(C)c(C)cc5[nH]4)cn3)CC2)cc1`, for which the growth was 56.8% (inactive).

`Oc1ccc(CSc2nnc(-c3ccncc3)o2)c2cccnc12`: the growth is 21.4% (inactive).

Consider `O=C(COc1ccc(/C=C2\SC(=O)NC2=O)cc1)Nc1ccc(C(=O)/C=C/c2cc3ccccc3nc2Cl)cc1`, for which the growth was 47.8% (inactive).

`Cn1cc(-c2nn3cc(-c4cccnc4)nc3s2)c2cc(F)ccc21`: the growth is 85.7% (inactive).

As to `COc1ccc(CCN2C(=O)/C(=C/c3nc(CO)cs3)SC2=S)cc1`, the growth was 30.8% (inactive).

`C/C(=N\NC(=S)Nc1ccc(Br)cc1)c1cc2ccccc2oc1=O`: the growth is 14% (inactive).

Consider `O=C1[C@H]2Cc3c([nH]c4ccccc34)[C@@H](c3ccc(Cl)cc3)N2C(=O)CN1C1CCN(Cc2c(Cl)cccc2Cl)CC1`, for which the growth was -89% (active).

As to `O=C1[C@H]2Cc3c([nH]c4ccccc34)[C@@H](c3c(Cl)cccc3Cl)N2C(=O)CN1C1CCN(Cc2ccccc2)CC1`, the growth is -31.2% (active).

For the compound `Oc1ccccc1-c1nnc(SCc2ccc(O)c3ncccc23)n1-c1ccccc1`, the growth is 3.79% (active).

For the compound `NC(=S)N/N=C(/C=C/c1cn(-c2ccccc2)nc1-c1ccc(Cl)cc1)c1cc2ccccc2oc1=O`, the growth was 36% (inactive).

On to `O=C(/C=C1\C=CN(CCCCO)c2ccccc21)n1ccc2ccccc21`, for which the growth was 114% (inactive).

For `Oc1ccc(CSc2nnc(-c3ccccc3)o2)c2cccnc12`, the growth is 5.66% (active).

Take `CS(=O)(=O)c1ccc2c(c1)c1c(n2S(=O)(=O)c2ccc(Cl)cc2)CCCC1`: the growth was 36.5% (inactive).

For the compound `C=C(C)C(=O)O[C@H]1C[C@@]2(C)OC(=CC2=O)[C@H](C)[C@H](O)[C@H]2OC(=O)C(=C)[C@@H]21`, the growth was 57.7% (inactive).

With `CCNC(=NCCCN(C)C)N/C(N)=N/c1nc2ccccc2s1`, the growth is 73.5% (inactive).

`N/C(=N\c1nc2ccc([N+](=O)[O-])cc2s1)C(Cl)(Cl)Cl`: the growth is 76% (inactive).

Turning to `CS(=O)c1nccc(-c2c(-c3ccc(F)c(OCCc4ccc(F)cc4)c3)nc3sccn23)n1` (stereo not given), the growth was 19.9% (inactive).

For the compound `Cc1cn(-c2cc(NC(=O)c3cncc(C#Cc4cnc5ccc(OCCCS(C)(=O)=O)nn45)c3)cc(C(F)(F)F)c2)cn1`, the growth was 9.26% (active).
